# In the library only some 11% were active in any assay of this set; here they are far more common.
# Tau fibril FP: tau fibrillization inhibition (FP); K18 P301L tau heparin fibrillization, Alexa594 FP, 6 h; Potency, µM (series often up to 57.7 µM), inactives show top-dose activity, negative = inhibition, hits mostly inhibitors; 280,000 tested, 0.39% active; note: potency is the fitted concentration of half-maximal effect; nearly all actives have a fitted effect of over 55% in size
# Target sequence (P10636 561-689 P618L limits assumed): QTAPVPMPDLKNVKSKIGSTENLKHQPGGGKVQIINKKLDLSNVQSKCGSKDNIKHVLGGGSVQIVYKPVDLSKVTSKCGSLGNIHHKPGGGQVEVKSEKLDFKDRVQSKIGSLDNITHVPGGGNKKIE
#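 K18 P301L tau (15 uM unlabeled/0.24 uM Alexa 594-labeled, final) + compound + heparin 20 uM final; 100 mM NaOAc pH 7; 6 hr 37 C; ThT 30 uM final added, 1 hr RT; FP ex 555/em 632 nm.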
# G9a block: G9a (human) methyltransferase inhibition | G9a H3K9 monomethylation, AlphaScreen, 2 h | Potency, µM (series often up to 102 µM), without a hit: at the highest dose activity, negative = inhibition, most hits filed as inhibitors | 350,000 tested, 8.8% active | AID 504332; note: potency is the fitted concentration of half-maximal effect; nearly all actives have a fitted effect of over 75% in size
# Target sequence (Q96KQ7 913-1193 limits assumed): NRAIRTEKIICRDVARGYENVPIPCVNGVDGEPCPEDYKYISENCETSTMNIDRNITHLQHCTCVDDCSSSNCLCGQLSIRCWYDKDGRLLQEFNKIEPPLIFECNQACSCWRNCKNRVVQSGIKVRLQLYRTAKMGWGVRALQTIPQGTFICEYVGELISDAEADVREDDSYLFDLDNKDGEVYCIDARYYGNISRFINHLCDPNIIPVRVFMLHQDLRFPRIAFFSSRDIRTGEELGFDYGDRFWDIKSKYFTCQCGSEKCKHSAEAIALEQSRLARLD
#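 Signal arises when biotinylated H3K9 peptide, once monomethylated, bridges streptavidin donor and antibody-captured acceptor beads. Enzyme at 20 nM was preincubated 15 min with test compounds; peptide 500 nM and SAM 20 uM then reacted for 2 h.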
# Tau fluor counter: counter-screen for tau fibril formation inhibitors. tau K18 P301L Alexa594 fluorescence, heparin fibrillization. 280,000 tested, 0.93% active. Potency, µM (highest dose often 57.7 µM), for the others: at the highest dose activity change, negative = decrease; note: potency is the fitted concentration of half-maximal effect; nearly all actives have a fitted effect of over 55% in size
#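 Human K18 P301L tau (15 uM unlabeled plus 0.24 uM Alexa 594-labeled, final) in 100 mM sodium acetate pH 7 was mixed with compound and 20 uM heparin and incubated 6 hr at 37 C.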
# Sfp inh: inhibitors of Bacillus subtilis Sfp phosphopantetheinyl transferase; Potency, µM, for the others: largest response in the series, negative = inhibition, hits mostly inhibitors; Biochemical Sfp PPTase activity, qHTS; 310,000 tested, 3.5% active;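 note: the enzyme is Sfp with the accession as filed and its product quenches rhodamine fluorescence; potency is the fitted concentration of half-maximal effect; 0% = enzyme reaction without inhibitor and -100% = no enzyme wells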
#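 Compounds were incubated with enzyme (final 15 nM) for 15 min at room temperature before substrate addition started the reaction. Fluorescence at 525 nm excitation, 598 nm emission was recorded immediately and after 30 minutes.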
# FBPA coupling cs: counter-screen for Giardia aldolase inhibitors: coupling enzyme system | coupling enzyme system counterscreen, AmpLite Red fluorescence | activity change, negative = inhibition, % at 58.2 µM, hits read low | 290,000 tested, 0.67% active; in the data active = activity change below about -30%
#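 Coupling enzymes only (glyceraldehyde-3-phosphate) + compound, at 57.5 uM final, 10 min RT; add substrate/coupling/AmpLite Red mix, 20 min RT; fluorescence ex 525/em 598 nm. Actives flag coupling-system interference.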
# Tau fibril ThT: tau fibrillization inhibition (ThT binding) | AID 1460 | 270,000 tested, 2.1% active | recombinant tau K18 P301L, heparin-induced fibrillization, ThT fluorescence | Potency, µM (top dose mostly 57.4 µM), for the others: at the top dose activity, negative = inhibition, most hits filed as inhibitors; note: potency is the fitted concentration of half-maximal effect; nearly all actives have a fitted effect of over 55% in size
#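 ThT emission at 510 nm, taken 1 hr after adding 30 uM dye, quantifies aggregates formed when 20 uM heparin acts on human tau K18 P301L for 6 hr at 37 C.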
# * marks the source's active call; other numbers are inactive results; ? = inconclusive; · = no result given; [ ] = another dose, or the depositor's remark. Unless noted, calls come from the whole dose curve; as a rule, active = well fitted curve in the direction sought with a large enough effect; inconclusive = small, poorly fitted or top-dose-only effect, or another doubt; inactive = no such curve, though single readings can be large; an effect the other way counts as inactive or inconclusive. Unless noted, % is set by controls: 0 for no effect and ±100 for the full control effect.
SMILES,Tau fibril FP,G9a block,Tau fluor counter,Sfp inh,FBPA coupling cs,Tau fibril ThT
Cc1ccc(S(=O)(=O)Cc2ccc(C(=O)N3CCN(Cc4ccccc4)CC3)o2)cc1,3.5%,44.7µM*,-5.3%,-15.2%,0.8,-10.4%
C/C=C(\C)C(=O)N[C@@H](C)CN1C2=NC[C@H](C(C)C)N2C[C@H]1Cc1ccc(OC)cc1,-0.3%,?,-3.8%,39.8µM*,-0.6,-6.5%
Cc1ccc(OCCN2CCCC2)cc1,·,22.4µM*,·,3.5%,-0.1,·
COc1ccccc1CCNC(=O)C(=O)c1cn(CC(=O)N2CCOCC2)c2ccccc12,·,·,·,8.2%,·,·
OCc1ccccn1,·,-4.4%[12.7 µM],·,3.7%,·,·
Fc1cc(NCc2ccccc2)nc(NCc2ccccc2)n1,-2.0%,0.9%,1.9%,-6.7%,-2.8,-1.6%
Cc1cccc(C2=NN(c3ccc(Br)cc3)[C@@H](C(=O)N3CCOC3=O)[C@@H]2c2ccc(F)cc2)c1,-2.3%,134.8%[59 µM],?,14.9%,-3.6,-18.3%
CCOCCCn1c(SCC(=O)Nc2ccc(C)cc2)nc2ccccc2c1=O,-4.2%,10.2%[59 µM],-20.9%,·,·,-10.8%
COc1cccc(Cn2cnc3c(N)c(C)c(C)cc32)c1,6.6%,?,-13.3%,8.3%,-4.6,-10.9%
CCCc1nnc(NC(=O)Cn2c(=O)oc3cc(Br)ccc32)s1,-3.2%,28.2µM*,-23.8%,?,3.6,-12.4%
CC(C)(C)c1ccc(C(=O)CC(Sc2ccc(Cl)cc2)C(=O)O)cc1 (centres undefined),-2.2%,44.7µM*,1.0%,20µM*,21.5,?
CC(C)(CC(=O)O)CC(=O)Nc1ccc(Cl)c(Cl)c1,-4.0%,-0.7%[59 µM],-9.4%,27.0%,6.9,-2.8%
CCN(CC(=O)Nc1ccccc1C(F)(F)F)C(=O)Cc1ccccc1,·,-0.5%,·,7.9%,0.1,·
CCOc1ccccc1NC(=O)c1c(NC(=O)Cc2ccccc2)sc2c1CCCC2,-2.4%,-41.3%[59 µM],-5.1%,·,·,0.4%
COc1cc(C2C3=C(CCCC3=O)Nc3ccc4ncccc4c32)ccc1O (centres undefined),9.1%,-43.7%,3.1%,4.6%,-0.2,-7.1%
O=C(CCCN1C(=O)c2ccccc2C1=O)NCCc1ccc(OC(F)F)cc1,·,7.9%,·,5.8%,1.1,·
CCc1ccc(NC(=O)c2ccc3nc(N)sc3c2)cc1,25.1µM*,7.5%[59 µM],?,?,2.3,?
CCCc1nnc(NC(=O)Cc2coc3c(C)c(C)ccc23)s1,0.3%,3.3%[59 µM],-1.4%,·,·,4.4%
Oc1ccc(Nc2nc(-c3cccnc3)cs2)cc1,·,39.8µM*,·,-16.2%,-3.4,·
CCOC(=O)c1sc(NC(=O)CN2CCN(c3ccccc3)CC2)nc1C,·,·,·,-3.4%,0.9,·
COc1ccc(/C=N/N2CCN(C)CC2)cc1OC,-0.4%,-13.4%,7.3%,6.8%,5.6,6.5%
CCOC(=O)c1[nH]c(C)c(CCC(=O)NCc2cccc(C)c2)c1C,2.9%,-27.0%[59 µM],-1.9%,·,·,4.1%
CN(C)S(=O)(=O)c1ccc(NC(=O)CN2CCCc3ccccc32)cc1,7.1%,39.8µM*,?,2.0%,-0.6,-15.5%
CC(=O)[C@@H]1[C@@H](C(=O)c2ccccc2)[C@]2(C(=O)Nc3ccccc32)[C@H]2C=Cc3cc(F)ccc3N12,-13.4%,8.91µM*,-11.9%,-18.7%,-3.7,?
CC1CCCC(C)N1/N=C/c1ccc(O)c(O)c1 (centres undefined),·,3.55µM*,·,44.7µM*,-4.5,·
SMILES,Tau fibril FP,G9a block,Tau fluor counter,Sfp inh,FBPA coupling cs,Tau fibril ThT
COCCn1c(=O)c(-c2ccccc2)nc2cnc(N(C)C)nc21,·,3.2%[0.501 µM],·,5.7%,-0.2,·
COc1ccc(CNCC(O)COc2ccc(C(C)(C)c3ccccc3)cc2)cc1 (centres undefined),·,-0.3%[2.33 µM],·,56.2µM*,-1.0,·
COc1ccc(S(=O)(=O)N2CCN(Cc3ccc4c(c3)OCO4)CC2)cc1OC,-1.6%,-1.0%[59 µM],-5.9%,·,·,3.7%
Cc1cc(C)n(CCc2nc(-c3ccco3)cs2)n1,?,3.55µM*,-22.2%,8.91µM*,-9.7,35.5µM*
O=[N+]([O-])c1ccc(OCCN2CCCCCC2)cc1,5.2%,31.6µM*,-3.6%,4.0%,1.3,-8.8%
O=C1NN(c2ccc(Cl)c(Cl)c2)C(=O)/C1=C/c1cccc(OC(=O)c2cccs2)c1,?,?,?,?,7.7,15.8µM*
CCC1CN(C(=O)N2CCC(C(=O)N3CCN(c4ccccc4)CC3)CC2)c2ccccc2O1 (centres undefined),?,-44.2%[59 µM],11.2µM*[quencher],·,·,?
Cc1c(/C=N/NC(=O)c2cc(Br)ccc2O)c(=O)n(C)c(=O)n1C,·,5.1%[59 µM],·,3.2%,0.0,·
CN(C)S(=O)(=O)c1ccc(N2CCCC2)c(C(=O)Nc2ccc(F)cc2F)c1,·,11.2µM*,·,·,·,·
Cc1ccc(CNC(=O)N2CCN(c3ccc(C)cc3)CC2)cc1,·,?,·,8.4%,7.1,·
COc1ccc(C(CCNCc2ccc(N(C)C)cc2)C(C)C)cc1 (centres undefined),3.4%,31.6µM*,-21.3%,-0.3%,0.8,-10.7%
CN(C)S(=O)(=O)c1cccc(NC(=O)COC(=O)c2cccc(S(=O)(=O)N3CCc4ccccc4C3)c2)c1,?,1.58µM*,-28.4%,10.2%,1.5,12.0%
COc1cccc(C2C(C(=O)c3cc4ccccc4o3)=C(O)C(=O)N2c2cc(C)on2)c1 (centres undefined),·,44.7µM*,·,22.7%,·,·
O=C(CN1C(=O)S/C(=C\C=C\c2ccccc2)C1=O)Nc1cccc(O)c1,?,-8.0%,15.8µM*[quencher],-6.2%,-2.6,?
Cc1c(NC(=S)NC(=O)c2sc3ccccc3c2Cl)cccc1C(=O)O,-4.6%,4.47µM*,-0.9%,-15.3%,20.6,?
O=C(Cc1cc(=O)[nH][nH]1)N/N=C/C=C/c1ccccc1,?,9.4%,-21.9%,9.9%,-0.4,12.6µM*
CCN(CC)S(=O)(=O)c1cc(NC(=O)C2=COCCO2)ccc1Cl,·,50.1µM*,·,·,·,·
O=C(CNCc1cccs1)Nc1ccc(N2CCCCCC2)cc1,7.0%,8.91µM*,-22.8%,-58.8%,-12.3,?
COc1ccc2cc(CNc3ccccc3)c(=O)n(CC(=O)Nc3ccc(C(C)=O)cc3)c2c1,-8.4%,-32.8%[59 µM],12.6µM*[quencher],·,·,5.4%
CCCCC(=O)NC1(C(F)(F)F)C(=O)Nc2c1c(=O)[nH]c(=O)n2-c1ccc(F)cc1 (centres undefined),-1.8%,5.0%[59 µM],4.2%,·,·,7.9%
CCC(=O)N(CCC(c1ccco1)C(C)C)Cc1ccccc1 (centres undefined),-10.9%,·,-0.9%,44.7µM*,4.7,-13.6%
